The campaign covered roughly 190,000 compounds. About 790 (0.42%) were called active.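 How the source made its calls: active means inhibition above a set limit, the median over all tested compounds plus 3 SD (cut at about 9.5% in these data); inconclusive means no clear call, values can overlap the other calls; inactive means the rest.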 The entries come from a sample that favours actives as a whole.

In the test the test system is HMG-CoA reductase (Enterococcus faecalis, mvaE). Nature of the test: inhibitors of E. faecalis class II HMGR, primary screen, biochemical, Enterococcus faecalis (AID 1066).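 Further: enzyme runs in reverse so mevalonate oxidation gives rising NADPH absorbance; 0% = complete reaction with DMSO and 100% = background rate lacking mevalonate.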 To be noted: purified E. faecalis HMGR, NADPH absorbance 340 nm kinetic; at 10 µM; active compounds read high.
As for `CCN(CC)c1ccc(S(=O)(=O)N2CCOCC2)cc1NC(=O)CSc1cccc[n+]1[O-]`, the inhibition was -6.45% (inactive).

For the molecule `CCOC(=O)CNC(=O)CN1C(=O)CCSc2ccccc21`, the inhibition is 0.21% (inactive).

Regarding `CCOC(=O)c1[nH]cnc1C(=O)Nc1ccccc1C`, the inhibition was -0.64% (inactive).

With `CCOC(=O)C1(O)CC(C)=NN1C(=O)c1cccc(Br)c1` (stereo unspecified), the inhibition is 16.5% (active).

As for `O=C(COc1cccc(F)c1)Oc1ccc(C(=O)c2ccccc2)cc1`, the inhibition is 11.7% (active).

Take `Cc1cc(C(=O)COC(=O)C2CC2)c(C)n1-c1ccc(F)cc1`: the inhibition was 2.01% (inactive).

For the molecule `O=C(Cc1ccc([N+](=O)[O-])cc1)N/N=C/c1ccco1`, the inhibition is 3.38% (inactive).

On to `COC(=O)c1c(NC(=O)c2c(Cl)cnn2C)sc(C)c1C`, for which the inhibition was 11% (active).

Turning to `CC(C)(C)NC(=O)CN(C(=O)c1csnn1)c1ccccc1-c1ccccc1`, the inhibition was 3.37% (inactive).

For the molecule `O=C(Cn1cnc([N+](=O)[O-])n1)NCCc1ccccc1`, the inhibition is 3.82% (inactive).

`O=C(N/N=C/c1ccco1)c1ccc(C(=O)N/N=C/c2ccco2)o1`: the inhibition was 3.83% (inactive).

Regarding `CC(=O)Nc1ccc(NC(=O)C(C)n2c3ccccc3c3nc(=O)cc(C)n32)cc1` (stereo unspecified), the inhibition was 3.72% (inactive).

Consider `NC(=O)COc1ccc(C23CC4CC(CC(C4)C2)C3)cc1`, for which the inhibition is 6.59% (inactive).

With `CCSc1nc(-c2ccc(OC)cc2)cc(-c2ccc(OC)cc2)c1C#N`, the inhibition is -8.44% (inactive).

In the case of `CC(=O)Nc1ccc(S(=O)(=O)N2CCN(C3CCCCCCC3)CC2)cc1`, the inhibition was -5.25% (inactive).

Consider `CCc1ccc(NC(=O)Nc2ccncc2)cc1`, for which the inhibition was -0.38% (inactive).

As for `O=C(O)C1CCCN1S(=O)(=O)c1ccc2c(c1)CCC2` (stereo unspecified), the inhibition was 0.94% (inactive).

In the case of `CC(=O)Oc1ccccc1C1=NN(C(C)=O)C(c2ccccc2)C1` (stereo unspecified), the inhibition was -1.75% (inactive).

With `O=C(COC(=O)c1ccco1)NCc1ccc(Cl)cc1`, the inhibition is -3.08% (inactive).

With `CCOC(=O)CNC(=O)CSc1ccc2nnc(-c3cccnc3)n2n1`, the inhibition is -1.15% (inactive).

Turning to `Cc1cc(C(=O)N/N=C/c2ccc(O)c([N+](=O)[O-])c2)c(C)n1-c1ccc(F)cc1`, the inhibition was 11.2% (active).

As for `Cc1cccc(-n2cc(CN3CCN(C(=O)c4ncn[nH]4)CC3)c(-c3cccc(F)c3)n2)c1`, the inhibition is -4.4% (inactive).

`CC1(C)CCc2nc(SCc3ccccc3)c(C#N)cc2C1`: the inhibition is 13.3% (active).

For `O=C1c2ccccc2NC(c2ccccn2)N1NS(=O)(=O)c1ccccc1` (stereo unspecified), the inhibition was -5.78% (inactive).

With `CCOC(=O)CCCNC(=O)COC(=O)c1cc(Br)c(Br)s1`, the inhibition is 6.54% (inactive).

As to `Cc1ccc2nc(Nc3ncc4c(n3)CC(C)(C)CC4=O)nc(C)c2c1`, the inhibition is -0.8% (inactive).

For `Cc1cccc(-c2ncc(CN3CCC(CO)(CCCc4ccccc4)CC3)cn2)c1`, the inhibition is 3.07% (inactive).

With `O=C(CSc1nnc(Cn2cnc3ccccc32)o1)c1ccccc1`, the inhibition is -2.99% (inactive).

For `CC(C)(C)C(=O)N1CCC[C@@]1(CO)C(=O)O`, the inhibition was -3.2% (inactive).

As to `CCN1/C(=C/c2ccc3ccc(C)cc3[n+]2CC)Sc2ccccc21`, the inhibition is -2.41% (inactive).

Regarding `COC(=O)c1ccc(-n2cnc3ccccc32)nc1`, the inhibition is -2.82% (inactive).

For the molecule `CCC(=O)/C=C1\Sc2ccccc2N1CC`, the inhibition is 11.8% (active).

With `COc1cc(NC(=S)N2CCCC(C)C2)cc(OC)c1OC` (stereo unspecified), the inhibition is 0.35% (inactive).

Consider `N/C(Cc1ccc([N+](=O)[O-])cc1)=N\OC(=O)C1CCCCC1`, for which the inhibition was 5.63% (inactive).

As for `Cc1ccc(NC(=S)NCCN2CCOCC2)cc1`, the inhibition was -1.8% (inactive).

In the case of `COc1cc(/C=C2/C(=O)ON=C2C)ccc1OCc1ccccc1F`, the inhibition was -4.22% (inactive).

For the molecule `CCOc1ccc(N2C(=O)/C(=C/c3ccc(C)o3)N(C)C2=S)cc1`, the inhibition was -5.07% (inactive).

In the case of `O=C1CCN(C(=S)NCCc2ccccc2)CC1`, the inhibition is 4.83% (inactive).

As to `Cc1cccc(OCC(=O)Nc2ccccc2F)c1`, the inhibition was -6.74% (inactive).

With `Cc1cccc(C(=O)NCCCN2CCCC2=O)c1`, the inhibition was -2.71% (inactive).

For `CC(OC(=O)CCc1nc(=O)c2ccccc2n1C)C(=O)NCc1ccc2c(c1)OCO2` (stereo unspecified), the inhibition was 2.38% (inactive).

For `N=C1C(c2nc3ccccc3[nH]2)=C(O)CN1NC(=O)c1c[nH]c2ccccc12`, the inhibition was 1.51% (inactive).

On to `COc1ccccc1CC(NC(C)=O)C(=O)NC1CCN(C(=O)Nc2ccccc2Cl)CC1` (stereo unspecified), for which the inhibition is -1.31% (inactive).

With `Cc1cccc(-c2nc3ccccc3c(=O)n2NC(=O)Cc2ccc(Cl)cc2)c1`, the inhibition was 2.94% (inactive).

`NC(N)=NCCCc1cn(CC(=O)N2CCNCC2)nn1`: the inhibition is -8.27% (inactive).

Turning to `O=C(Nn1cnc2ccccc2c1=O)c1ccc([N+](=O)[O-])cc1Cl`, the inhibition is -1.28% (inactive).

As for `O=C(CCn1c(=S)[nH]c2ccccc2c1=O)NCCCN1CCCC1=O`, the inhibition was -5.44% (inactive).

Turning to `COc1ccc(C2C(C#N)=C(N)N(c3ncn[nH]3)C3=C2C(=O)CCC3)cc1` (stereo unspecified), the inhibition was 3.99% (inactive).

On to `CCOC(=O)Cc1csc(NC(=O)CSc2ccc(Br)cc2)n1`, for which the inhibition is 5.27% (inactive).

With `CCn1c(/C=C/c2ccc([N+](=O)[O-])o2)nc2ccccc2c1=O`, the inhibition is -2.94% (inactive).

Turning to `Cc1ccc(S(=O)(=O)N2CCOCC2)cc1C(=O)OC1CCCCC1=O` (stereo unspecified), the inhibition was 11.2% (active).

Take `O=C(CCC(=O)NNc1nc2ccccc2c2nc(-c3ccccc3)nn12)NCCCN1CCCC1=O`: the inhibition is 11.7% (active).

In the case of `COC(=O)C1=C(C)N(C)C(=O)NC1c1ccc([N+](=O)[O-])o1` (stereo unspecified), the inhibition is 0.43% (inactive).

With `COc1ccc(CC2(CO)CCN(Cc3cnn(C)c3)CC2)cc1`, the inhibition was 1.94% (inactive).

`O=Cc1ccc(Oc2cccc(C(F)(F)F)c2)nc1`: the inhibition was -2.83% (inactive).

As for `O=C(c1ccccc1)c1ccc(OC(=O)N2CCCC2)cc1`, the inhibition was -3.15% (inactive).

As for `COc1ccc(C(=O)Nc2ccccc2C(=O)N/N=C/c2ccccc2OC)cc1`, the inhibition is -0.76% (inactive).

Regarding `CCc1ccc(C(=O)OCC(=O)NCC(F)(F)F)cc1`, the inhibition was -8.47% (inactive).

Take `COc1ccccc1C(=O)NNC(=O)c1ccc(NC(=O)c2ccccc2)cc1`: the inhibition was 15.3% (active).

In the case of `Cc1cc(C)c[n+](-c2nc3ccccc3nc2[N-]S(=O)(=O)c2cccs2)c1`, the inhibition is -2.15% (inactive).

Take `O=C(Oc1ccccc1)c1ccc2nccnc2c1`: the inhibition was -2.55% (inactive).
